# Laboratory results published in PubChem BioAssay (EPA / NIEHS).
# Where “and” joins values, the source holds several entries; their conditions need not be identical. Equal entries are not always repeated. Results filed as inconclusive are left out. Calls of active or inactive are those of the source. The calls were made as follows, unless noted: active = hit-call score of the fitted dose curve at least 0.9, where 1 is the maximum; inactive = score below 0.9.
# Assays:
# [1] = molecular target: Tyrosine-protein phosphatase non-receptor type 11 (Homo sapiens) (UniProt Q06124); test: NVS_ENZ_hPTPN11: NovaScreen (NVS) Enzymatic Assay for human Protein Tyrosine Phosphatase Non-receptor Type 11 (PTPN11) (AID 2283202; active = hit-call score of the fitted dose curve at least 0.9, where 1 is the maximum)
# Chain of Tyrosine-protein phosphatase non-receptor type 11 (Homo sapiens) (Q06124 whole entry, looked up): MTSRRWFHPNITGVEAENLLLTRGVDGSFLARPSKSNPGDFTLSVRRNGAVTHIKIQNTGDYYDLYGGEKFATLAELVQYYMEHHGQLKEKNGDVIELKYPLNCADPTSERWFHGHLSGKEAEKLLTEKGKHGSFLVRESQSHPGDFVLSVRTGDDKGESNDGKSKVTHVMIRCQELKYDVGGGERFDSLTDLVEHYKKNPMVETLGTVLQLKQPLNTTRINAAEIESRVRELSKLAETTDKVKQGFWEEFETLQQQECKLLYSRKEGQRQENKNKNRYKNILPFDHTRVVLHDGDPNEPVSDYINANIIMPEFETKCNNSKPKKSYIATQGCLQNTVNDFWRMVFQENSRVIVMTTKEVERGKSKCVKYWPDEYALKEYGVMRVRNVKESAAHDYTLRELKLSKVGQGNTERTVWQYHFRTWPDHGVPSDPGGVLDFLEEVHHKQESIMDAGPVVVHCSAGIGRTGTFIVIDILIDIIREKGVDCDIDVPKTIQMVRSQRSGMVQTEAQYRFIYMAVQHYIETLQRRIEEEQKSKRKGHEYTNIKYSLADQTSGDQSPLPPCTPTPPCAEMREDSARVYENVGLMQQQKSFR
# In short: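 Recombinant human PTPN11 activity on a fluorescent substrate, with substrate/product separated by electrophoretic mobility shift; read 0.5 h after dosing, loss of signal vs DMSO. Duplicate 25 uM screen, then concentration-response up to 50 uM.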
# [2] = ATG_M_06_XSP2: Attagene TRANS-FACTORIAL Multi-Species (XSP2) HepG2 Assay for M06 Transcription Factor (Internal Marker) (AID 2283811; active = hit-call score of the fitted dose curve at least 0.9, where 1 is the maximum;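 also: hits are increases in signal above the DMSO baseline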)
# In short: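 HepG2 cells transiently transfected with GAL4-UAS multiple reporter units, medium containing 3 nM 6-alpha-fluorotestosterone and 1.5 nM norgestrel; reporter mRNA measured 24 hours post-dosing by RT-PCR and capillary electrophoresis. Internal background marker, gain of signal vs DMSO.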
# [3] = tested on: turtle Estrogen Receptor (ERa), gene 101933533; test: ATG_trERa_XSP2: Attagene TRANS-FACTORIAL Multi-Species (XSP2) HepG2 Assay for turtle Estrogen Receptor (ERa) (AID 2283812; active = hit-call score of the fitted dose curve at least 0.9, where 1 is the maximum;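 also: human HepG2 liver cells transiently expressing turtle ERa-Gal4 chimeric receptor; actives raise reporter signal above DMSO so AC50 reflects agonist activity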)
# In short: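 HepG2 cells transiently transfected with GAL4-UAS reporter units expressing turtle ERa-Gal4 chimera. Reporter mRNA measured after 24 h dosing by RT-PCR, fluorescent labelling and capillary electrophoresis; gain of signal fitted versus DMSO.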
# [4] = molecular target: Estrogen receptor beta (Homo sapiens) (UniProt Q92731); test: ATG_hERb_XSP2: Attagene TRANS-FACTORIAL Multi-Species (XSP2) HepG2 Assay for human Estrogen Receptor (ERb) (AID 2283813; active = hit-call score of the fitted dose curve at least 0.9, where 1 is the maximum;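 also: actives raise reporter mRNA above DMSO so AC50 reflects agonist induction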)
# Chain of Estrogen receptor beta (Homo sapiens) (Q92731 whole entry, looked up, the tested form may be a part): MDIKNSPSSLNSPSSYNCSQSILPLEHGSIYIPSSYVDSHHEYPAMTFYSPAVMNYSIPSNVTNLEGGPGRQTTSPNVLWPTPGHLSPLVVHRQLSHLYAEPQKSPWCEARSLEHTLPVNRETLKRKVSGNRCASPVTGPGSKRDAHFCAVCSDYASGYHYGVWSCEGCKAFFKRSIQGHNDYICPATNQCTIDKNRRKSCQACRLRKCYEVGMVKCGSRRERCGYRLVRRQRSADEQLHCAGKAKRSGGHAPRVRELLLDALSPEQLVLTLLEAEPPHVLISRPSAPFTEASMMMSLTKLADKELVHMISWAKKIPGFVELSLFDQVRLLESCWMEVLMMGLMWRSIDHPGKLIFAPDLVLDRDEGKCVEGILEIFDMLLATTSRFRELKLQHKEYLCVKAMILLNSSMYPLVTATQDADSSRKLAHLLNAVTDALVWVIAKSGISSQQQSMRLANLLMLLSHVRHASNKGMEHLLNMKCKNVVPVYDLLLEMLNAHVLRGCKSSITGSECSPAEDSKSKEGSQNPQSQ
# In short: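 HepG2 cells transiently transfected with GAL4-UAS reporter units and chimeric human ERb-Gal4, 24 h exposure. Reporter mRNA quantified by RT-PCR with FAM labelling, HpaI digestion and capillary electrophoresis; gain of signal versus DMSO.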
# [5] = molecular target: GAL4 Transcription Factor (Internal Marker), GAL4 (gene 855828) (UniProt P04386); test: ATG_GAL4_XSP2: Attagene TRANS-FACTORIAL Multi-Species (XSP2) HepG2 Assay for GAL4 Transcription Factor (Internal Marker) (AID 2283814; active = hit-call score of the fitted dose curve at least 0.9, where 1 is the maximum;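 also: GAL4 reporter mRNA background control in MRTU transfected cells not a receptor target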)
# Chain of GAL4 Transcription Factor (Internal Marker), GAL4 (gene 855828) (P04386 whole entry, looked up, the tested form may be a part): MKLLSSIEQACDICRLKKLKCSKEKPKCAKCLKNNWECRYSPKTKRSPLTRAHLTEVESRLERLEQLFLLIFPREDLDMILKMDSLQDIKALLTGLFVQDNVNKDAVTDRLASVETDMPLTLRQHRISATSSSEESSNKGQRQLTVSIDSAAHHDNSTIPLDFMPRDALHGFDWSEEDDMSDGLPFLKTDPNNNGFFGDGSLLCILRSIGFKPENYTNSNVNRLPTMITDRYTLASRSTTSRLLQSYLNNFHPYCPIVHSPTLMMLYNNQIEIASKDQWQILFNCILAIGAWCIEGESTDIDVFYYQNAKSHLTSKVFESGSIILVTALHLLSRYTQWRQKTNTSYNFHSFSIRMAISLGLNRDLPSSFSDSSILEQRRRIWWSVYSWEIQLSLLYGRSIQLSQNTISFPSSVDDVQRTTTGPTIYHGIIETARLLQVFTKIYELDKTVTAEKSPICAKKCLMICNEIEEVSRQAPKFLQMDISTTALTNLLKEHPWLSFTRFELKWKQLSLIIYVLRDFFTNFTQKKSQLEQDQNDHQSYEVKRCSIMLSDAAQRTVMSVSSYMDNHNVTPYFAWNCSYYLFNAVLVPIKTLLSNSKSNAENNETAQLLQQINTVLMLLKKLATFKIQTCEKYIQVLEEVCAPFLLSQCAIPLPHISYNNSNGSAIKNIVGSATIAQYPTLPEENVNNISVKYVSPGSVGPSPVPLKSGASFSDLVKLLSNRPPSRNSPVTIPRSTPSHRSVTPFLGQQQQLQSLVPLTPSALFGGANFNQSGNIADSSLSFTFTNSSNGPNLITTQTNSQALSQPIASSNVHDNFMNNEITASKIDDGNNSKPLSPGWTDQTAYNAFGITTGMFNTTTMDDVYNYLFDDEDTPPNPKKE
# In short: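 HepG2 cells transiently transfected with GAL4-UAS reporter units, stimulated with 3 nM 6-alpha-fluorotestosterone plus 1.5 nM norgestrel, dosed 24 h. Reporter mRNA by RT-PCR/capillary electrophoresis; gain-of-signal fit versus DMSO, background control.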
# [6] = molecular target: zebrafish Estrogen Receptor (ER1), esr1 (gene 259252) (UniProt P57717); test: ATG_zfER1_XSP2: Attagene TRANS-FACTORIAL Multi-Species (XSP2) HepG2 Assay for zebrafish Estrogen Receptor (ER1) (AID 2283816; active = hit-call score of the fitted dose curve at least 0.9, where 1 is the maximum)
# Chain of zebrafish Estrogen Receptor (ER1), esr1 (gene 259252) (P57717 whole entry, looked up, the tested form may be a part): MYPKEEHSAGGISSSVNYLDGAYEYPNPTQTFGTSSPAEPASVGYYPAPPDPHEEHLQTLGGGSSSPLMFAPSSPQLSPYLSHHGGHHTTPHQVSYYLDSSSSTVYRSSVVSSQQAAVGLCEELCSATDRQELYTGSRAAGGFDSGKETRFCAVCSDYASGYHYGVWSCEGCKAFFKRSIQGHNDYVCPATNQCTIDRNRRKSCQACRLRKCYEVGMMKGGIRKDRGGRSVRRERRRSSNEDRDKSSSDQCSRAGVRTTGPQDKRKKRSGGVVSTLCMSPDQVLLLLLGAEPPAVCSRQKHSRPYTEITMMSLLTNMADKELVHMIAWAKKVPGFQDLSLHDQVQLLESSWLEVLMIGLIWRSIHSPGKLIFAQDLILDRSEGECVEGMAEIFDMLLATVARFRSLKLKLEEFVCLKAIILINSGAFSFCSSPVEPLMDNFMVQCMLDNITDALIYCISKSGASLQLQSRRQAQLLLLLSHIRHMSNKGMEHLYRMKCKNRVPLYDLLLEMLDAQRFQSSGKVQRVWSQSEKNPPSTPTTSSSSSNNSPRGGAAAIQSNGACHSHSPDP
# In short: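 HepG2 cells transiently transfected with a GAL4-UAS reporter and a chimeric zebrafish ER1-Gal4 construct, dosed 24 h. Reporter mRNA quantified by RT-PCR, labelling, HpaI digestion and capillary electrophoresis, relative to DMSO.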
# [7] = read-out: Interleukin-8 (IL8), CXCL8 (gene 3576); test: BSK_KF3CT_IL8: BioMAP Diversity Plus: KF3CT Assay for Interleukin-8 (IL8) Biomarker Activity (AID 2284254); conditions: primary human keratinocytes with fibroblasts
# In short: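 IL-8 read-out: ELISA, 24 h post-dose, human skin primary co-culture (keratinocytes + foreskin fibroblasts). DMSO = baseline; positive-direction fit.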
# [8] = read-out: Intercellular Adhesion Molecule 1 (ICAM1), ICAM1 (gene 3383); test: BSK_BE3C_ICAM1: BioMAP Diversity Plus: BE3C Assay for Intercellular Adhesion Molecule 1 (ICAM1) Biomarker Activity (AID 2284278); conditions: primary human bronchial epithelial cells;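 also: cell-surface ICAM-1 protein level quantified by ELISA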
# In short: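 Human primary bronchial epithelial cultures; compound added; 24 h incubation; cell-surface ICAM-1 measured by ELISA; signal increase fitted relative to DMSO negative control.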
# [9] = read-out: Interleukin-8 (IL8), CXCL8 (gene 3576); test: BSK_BE3C_IL8: BioMAP Diversity Plus: BE3C Assay for Interleukin-8 (IL8) Biomarker Activity (AID 2284280); conditions: primary human bronchial epithelial cells
# In short: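 Primary human bronchial epithelial cells (BE3C system) exposed 24 h; IL-8 measured by ELISA and fitted in positive direction versus DMSO. Overt cytotoxicity assessed by SRB total-protein staining in parallel cultures.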
# [10] = read-out: Epidermal growth factor receptor (EGFR), EGFR (gene 1956); test: BSK_BE3C_EGFR: BioMAP Diversity Plus: BE3C Assay for Epidermal growth factor receptor (EGFR) Biomarker Activity (AID 2284281); conditions: primary human bronchial epithelial cells
# In short: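 Human primary bronchial epithelial cells (BE3C system) dosed with chemicals; EGFR measured by ELISA at 24 h, fitted in the positive direction relative to DMSO. Cytotoxicity tracked in parallel cultures by SRB total-protein staining.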
# KRT18 (gene 3875) = test: BSK_BE3C_Keratin818: BioMAP Diversity Plus: BE3C Assay for Keratin 818 Biomarker Activity (AID 2284282); conditions: primary human bronchial epithelial cells
# In short: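 Chemicals are added to human lung bronchial epithelial primary cells (BE3C system) and incubated 24 h. Keratin 8/18 is then measured by ELISA, with parallel SRB total-protein staining gauging overt cytotoxicity.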
# [11] = read-out: Plasminogen activator inhibitor-1 (PAI1), SERPINE1 (gene 5054); test: BSK_CASM3C_PAI1: BioMAP Diversity Plus: CASM3C Assay for Plasminogen activator inhibitor-1 (PAI1) Biomarker Activity (AID 2284284); conditions: primary human coronary artery smooth muscle cells;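 also: PAI-1 protein level measured by ELISA 24 h after dosing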
# [12] = read-out: Monocyte Chemoattractant Protein-1 (MCP1), CCL2 (gene 6347); test: BSK_hDFCGF_MCP1: BioMAP Diversity Plus: hDFCGF Assay for Monocyte Chemoattractant Protein-1 (MCP1) Biomarker Activity (AID 2284285); conditions: primary human foreskin fibroblasts
# In short: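 Human foreskin fibroblasts (hDFCGF system) were exposed to compound and secreted MCP-1 was measured by ELISA after 24 hours. Activity was fitted relative to DMSO. Cytotoxicity was checked by SRB total-protein staining in parallel cultures.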
# [13] = read-out: Intercellular Adhesion Molecule 1 (ICAM1), ICAM1 (gene 3383); test: BSK_hDFCGF_ICAM1: BioMAP Diversity Plus: hDFCGF Assay for Intercellular Adhesion Molecule 1 (ICAM1) Biomarker Activity (AID 2284287); conditions: primary human foreskin fibroblasts
# In short: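 Primary human foreskin fibroblasts (hDFCGF system) dosed with chemical; ICAM-1 quantified by ELISA at 24 h relative to DMSO. Parallel SRB total-protein staining to assess overt cytotoxicity.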
# [14] = read-out: TIMP metallopeptidase inhibitor 2 (TIMP2), TIMP2 (gene 7077); test: BSK_hDFCGF_TIMP2: BioMAP Diversity Plus: hDFCGF Assay for TIMP metallopeptidase inhibitor 2 (TIMP2) Biomarker Activity (AID 2284289); conditions: primary human foreskin fibroblasts
# In short: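 Primary human foreskin fibroblasts in the hDFCGF system, dosed for 24 h; TIMP-2 level measured by ELISA, fitted in the positive direction against DMSO; cytotoxicity checked in parallel by sulforhodamine B total protein staining.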
# [15] = read-out: Thrombomodulin, THBD (gene 7056); test: BSK_LPS_Thrombomodulin: BioMAP Diversity Plus: LPS Assay for Thrombomodulin Biomarker Activity (AID 2284296); conditions: primary human HUVEC with PBMC
# In short: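 Human umbilical vein endothelial cells co-cultured with PBMC and stimulated with LPS; cell-surface thrombomodulin measured by ELISA 24 hours after compound. Gain or loss versus DMSO; cytotoxicity checked by SRB staining in parallel cultures.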
# CD69, CD69 (gene 969) = test: BSK_LPS_CD69: BioMAP Diversity Plus: LPS Assay for CD69 Biomarker Activity (AID 2284303); conditions: primary human HUVEC with PBMC
# In short: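 Human umbilical vein endothelial cells co-cultured with PBMC under LPS stimulation, chemical exposure 24 h; cell-surface CD69 measured by ELISA and fitted in the positive direction versus DMSO.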
# [16] = molecular target: human Dual Specificity Protein Phosphatase 3 (DUSP3), DUSP3 (gene 1845) (UniProt P51452); test: NVS_ENZ_hDUSP3: NovaScreen (NVS) Enzymatic Assay for human Dual Specificity Protein Phosphatase 3 (DUSP3) (AID 2283152; active = hit-call score of the fitted dose curve at least 0.9, where 1 is the maximum;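 also: phosphatase activity of recombinant human DUSP3 on a fluorogenic substrate without cells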)
# Chain of human Dual Specificity Protein Phosphatase 3 (DUSP3), DUSP3 (gene 1845) (P51452 whole entry, looked up): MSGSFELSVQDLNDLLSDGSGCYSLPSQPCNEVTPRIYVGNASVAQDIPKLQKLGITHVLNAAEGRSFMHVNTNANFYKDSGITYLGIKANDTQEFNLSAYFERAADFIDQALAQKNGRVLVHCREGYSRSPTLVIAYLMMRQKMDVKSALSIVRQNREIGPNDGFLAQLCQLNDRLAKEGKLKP
# In short: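 Cell-free assay with recombinant human DUSP3 and fluorogenic substrate, read by fluorescence intensity. Primary screen ran duplicate at 25 uM; actives followed up in concentration series; loss of signal versus DMSO scored.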
# [17] = molecular target: human Neurokinin, NK2 Receptor, TACR2 (gene 6865) (UniProt P21452); test: NVS_GPCR_hNK2: NovaScreen (NVS) G Protein-Coupled Receptor Assay for human Neurokinin, NK2 Receptor (AID 2283278; active = hit-call score of the fitted dose curve at least 0.9, where 1 is the maximum;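 also: actives reduce bound radioligand signal relative to DMSO baseline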)
# Chain of human Neurokinin, NK2 Receptor, TACR2 (gene 6865) (P21452 whole entry, looked up): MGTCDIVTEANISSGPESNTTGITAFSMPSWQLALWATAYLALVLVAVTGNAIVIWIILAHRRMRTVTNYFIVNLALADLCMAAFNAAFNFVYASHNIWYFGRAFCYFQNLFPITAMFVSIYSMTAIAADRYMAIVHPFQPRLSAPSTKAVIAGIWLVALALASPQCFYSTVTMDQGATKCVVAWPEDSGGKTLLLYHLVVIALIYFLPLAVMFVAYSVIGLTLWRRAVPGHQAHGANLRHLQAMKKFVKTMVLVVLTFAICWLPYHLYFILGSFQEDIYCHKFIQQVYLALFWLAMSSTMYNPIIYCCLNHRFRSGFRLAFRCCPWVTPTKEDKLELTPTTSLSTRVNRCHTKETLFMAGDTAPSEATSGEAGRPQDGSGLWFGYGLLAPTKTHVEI
# In short: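 Cell-free radioligand binding using receptor protein extracted from CHO cells; readings taken 4 hours after chemical dosing by filter-based scintillation counting. Primary screen ran single concentration (25 uM) in duplicate; actives followed up in concentration series, loss-of-signal versus DMSO baseline.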
# [18] = molecular target: human Opioid Receptor Mu (Opiate Mu), OPRM1 (gene 4988) (UniProt P35372); test: NVS_GPCR_hOpiate_mu: NovaScreen (NVS) G Protein-Coupled Receptor Assay for human Opioid Receptor Mu (Opiate Mu) (AID 2283290; active = hit-call score of the fitted dose curve at least 0.9, where 1 is the maximum;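 also: hits lower bound tracer signal versus DMSO meaning displacement of the ligand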)
# Chain of human Opioid Receptor Mu (Opiate Mu), OPRM1 (gene 4988) (P35372 whole entry, looked up): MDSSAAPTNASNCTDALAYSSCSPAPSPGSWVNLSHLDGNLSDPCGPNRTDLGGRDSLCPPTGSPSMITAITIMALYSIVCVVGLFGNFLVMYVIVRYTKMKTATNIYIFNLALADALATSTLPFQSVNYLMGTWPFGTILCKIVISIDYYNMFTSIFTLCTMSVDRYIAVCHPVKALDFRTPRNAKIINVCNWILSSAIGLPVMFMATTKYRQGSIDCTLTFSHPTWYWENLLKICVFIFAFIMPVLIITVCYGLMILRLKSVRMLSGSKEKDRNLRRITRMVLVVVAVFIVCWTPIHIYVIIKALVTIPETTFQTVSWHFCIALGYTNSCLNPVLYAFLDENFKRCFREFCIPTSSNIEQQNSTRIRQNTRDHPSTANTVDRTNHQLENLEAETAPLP
# In short: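 Primary screen in duplicate at 25 uM, with actives followed in concentration series. CHO-derived receptor membranes, cell-free; bound radioligand read by scintillation counting after filtration at 2.5 h, decrease scored against DMSO.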
smiles,measurement,setting,value
Cc1cc(O)cc(C)c1Cl,outcome,[1],inactive
same,outcome,[2],inactive
same,AC50,[3],45.8 µM (active) and 16.2 µM (active)
same,AC50,[4],7.77 µM (active) and 7.9 µM (active)
same,outcome,[5],inactive
same,AC50,[6],76 µM (active) and 29.7 µM (active)
CC[N+](CC)(CC(=O)Nc1c(C)cccc1C)Cc1ccccc1 (tested in a mixture with another compound),outcome,[7],inactive
same,outcome,[8],inactive
same,outcome,[9],inactive
same,outcome,[10],inactive
same,outcome,KRT18 (gene 3875),inactive
same,outcome,[11],inactive
same,outcome,[12],inactive
same,outcome,[13],inactive
same,outcome,[14],inactive
same,outcome,[15],inactive
same,outcome,"CD69, CD69 (gene 969)",inactive
CCCCCCCCCCCCCCCCCC[N+](C)(C)C,AC50,[16],7.9 µM (active)
same,AC50,[17],4.53 µM (active)
same,AC50,[18],3.4 µM (active)
CC[N+](CC)(CC(=O)Nc1c(C)cccc1C)Cc1ccccc1,AC50,[17],16.6 µM (active)
same,outcome,[18],inactive
CN(C)Cc1cc(C(C)(C)C)c(O)c(C(C)(C)C)c1,outcome,[7],inactive
same,outcome,[8],inactive
same,outcome,[9],inactive
same,outcome,[10],inactive
same,outcome,KRT18 (gene 3875),inactive
same,outcome,[11],inactive
same,outcome,[12],inactive
same,outcome,[13],inactive
same,outcome,[14],inactive
same,outcome,[15],inactive
same,AC50,"CD69, CD69 (gene 969)",20 µM (active) and 23.1 µM (active)
CC1(C)S[C@@H]2[C@H](NC(=O)[C@H](N)c3ccccc3)C(=O)N2[C@H]1C(=O)O,AC50,[16],8.24 µM (active)
